The structures appear in SMILES notation. Screen size: about 310,000 compounds; about 1,200 (0.39%) were called active. The list is a sample of the results. Entries with a potency or affinity are not part of this list. Values without a mark were called inactive. The rule behind the calls is not given here.

Sequence of Large T antigen (Simian virus 40) (P03070 whole entry, looked up): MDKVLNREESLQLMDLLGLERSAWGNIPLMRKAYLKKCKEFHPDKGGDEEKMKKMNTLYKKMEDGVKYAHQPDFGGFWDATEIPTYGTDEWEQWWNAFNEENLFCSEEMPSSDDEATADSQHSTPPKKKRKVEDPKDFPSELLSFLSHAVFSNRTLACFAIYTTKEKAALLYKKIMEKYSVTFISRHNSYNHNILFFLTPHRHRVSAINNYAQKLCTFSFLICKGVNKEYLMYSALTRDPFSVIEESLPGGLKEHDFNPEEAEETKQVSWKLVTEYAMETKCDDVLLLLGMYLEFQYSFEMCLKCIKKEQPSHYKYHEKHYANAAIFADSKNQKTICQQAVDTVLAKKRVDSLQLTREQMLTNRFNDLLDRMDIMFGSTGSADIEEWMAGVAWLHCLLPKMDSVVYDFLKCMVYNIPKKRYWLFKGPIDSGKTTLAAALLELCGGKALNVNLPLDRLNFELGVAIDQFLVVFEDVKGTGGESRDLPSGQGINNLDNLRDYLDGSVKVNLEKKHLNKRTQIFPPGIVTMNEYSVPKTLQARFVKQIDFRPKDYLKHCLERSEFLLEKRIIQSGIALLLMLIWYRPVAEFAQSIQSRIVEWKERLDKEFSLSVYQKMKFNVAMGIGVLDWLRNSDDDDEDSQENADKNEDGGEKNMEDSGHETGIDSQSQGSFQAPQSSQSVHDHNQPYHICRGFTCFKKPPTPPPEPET

The test addresses Large T antigen (Simian virus 40) (UniProt P03070). The experiment in a line: TAg ATPase/helicase activity blockers – biochemical (AID 1903). To be noted: SV40 large T antigen ATPase/helicase inhibition assay; at 20 µM; hits give high values.
With `N#CCn1nnc(-c2ccc3c(c2)OCO3)n1`, the inhibition is 5.17%.

`COc1cc2nc(C3CCC3)nc(N3CCN(c4ccccn4)CC3)c2cc1OC`: the inhibition was 3.99%.

On to `O=C(N/N=C/c1ccc(N2CCOCC2)s1)c1ccccc1Br`, for which the inhibition is 28.7%.

For the compound `O=C(N/N=C/c1ccc(N2CCOCC2)s1)c1ccccc1Cl`, the inhibition is 19.1%.

Regarding `CC(C)(C)OC(=O)N/N=C\c1ccc([N+](=O)[O-])s1`, the inhibition was 9.37%.

For the compound `Clc1cccc(N/N=C/c2ccc(N3CCOCC3)s2)c1`, the inhibition is 0.11%.

Turning to `Cc1cc(-c2cc(-c3ccc(Cl)cc3)on2)nc(NCC2CC2)n1`, the inhibition is 19.1%.

In the case of `COC(C/C=C/[C@@H](O)[C@H](C)OCc1ccccc1)OC`, the inhibition is 7.24%.

With `COc1cc2[nH]c(=O)n(CCCCCC(=O)NCCCN3CCOCC3)c(=O)c2cc1OC`, the inhibition was 9.95%.

With `Nc1c(N)c2ccccc2oc1=O`, the inhibition was 3.21%.

`O=C1CCC(C(=O)NCCN2C(=O)S/C(=C\c3cccnc3)C2=O)=NN1`: the inhibition is 9.31%.

Take `COc1cc(/C=C2/NC(=O)N(CC(=O)Nc3cccc(C)c3)C2=O)ccc1OCC(N)=O`: the inhibition is 6.55%.

For `CCOC(=O)c1[nH]c2ccccc2c1NC(=S)Nc1ccccc1C`, the inhibition is 35.3%.

Consider `CCOC(=O)c1[nH]c2ccccc2c1N=CN(CC)CC`, for which the inhibition was 13.2%.

For `CCCn1c(SCc2nc(N)nc(N3CCCCC3)n2)nc2c1c(=O)n(C)c(=O)n2C`, the inhibition was 27.3%.

With `CC(C)N1C(=O)S/C(=C\c2ccc(-c3ccc(Cl)c(C(=O)O)c3)o2)C1=O`, the inhibition was 31%.

Take `CC1=NOC(=O)/C1=C/c1ccc(-c2ccc(Cl)cc2)o1`: the inhibition was 29.9%.

In the case of `CC1=NOC(=O)/C1=C\c1ccc(-c2cccc(Cl)c2)o1`, the inhibition was 2.49%.

With `CC1=NOC(=O)/C1=C\c1ccc(-c2ccc(Br)cc2C(=O)O)o1`, the inhibition is 37.7%.

As to `O=C(O)c1cc(-c2ccc(/C=C3\NC(=O)N(c4ccccc4)C3=O)o2)ccc1Cl`, the inhibition was 22.8%.

Turning to `CC1=NOC(=O)/C1=C\c1ccc(-c2ccc(Br)cc2)o1`, the inhibition is 11.9%.

In the case of `Cc1ccc(NCC(=O)Nc2cccc(F)c2)cc1S(=O)(=O)N1CCCCCC1`, the inhibition is 30.7%.

Consider `O=C(Cc1cccs1)Nc1nnc(SCc2ccc(C(F)(F)F)cc2)s1`, for which the inhibition is 21%.

As to `O=C(c1cnn2c(C(F)(F)F)cc(-c3ccccc3)nc12)N1CCOCC1`, the inhibition was 2.03%.

Consider `CN(/N=C/Cc1nnnn1-c1ccc(Cl)cc1)c1ccccc1`, for which the inhibition was 12.9%.

With `Fc1ccc2c(c1)C(c1ccncc1)=NNC(c1ccc(Cl)cc1)=N2`, the inhibition was -2.03%.

`CCOc1ccc(S(=O)(=O)NCCC(=O)NC2CCCCC2)cc1`: the inhibition was 6.66%.

With `CCC(C)CCN1C(N(C)C)=NC[C@@H]1CC(C)C` (some centres undefined), the inhibition is -8.26%.

Turning to `COc1cc(OC)c(NS(=O)(=O)c2ccc(Cl)c(C(=O)OC(C)C(=O)N3CCCC3)c2)cc1Cl` (centres undefined), the inhibition is 0.34%.

For the compound `NS(=O)(=O)c1ccc(N/N=C/c2ccccn2)c([N+](=O)[O-])c1`, the inhibition was 9%.

As for `NS(=O)(=O)c1ccc(N/N=C/c2ccc(O)cc2O)c([N+](=O)[O-])c1`, the inhibition is 14.4%.

For `O=C(CCC1COc2ccccc2O1)NCc1ccco1` (centres undefined), the inhibition was 9.35%.

Regarding `CC(=O)c1cc2cc(O)ccc2o1`, the inhibition is 3.38%.

Take `Cc1cc(=O)c2c(O)c(O)ccc2o1`: the inhibition is 27.4%.

With `O=C(CCNC(=O)C1CCN(S(=O)(=O)c2ccccc2)CC1)NCc1ccncc1`, the inhibition is 18.3%.

Regarding `CCCCCCn1c(N(CC)CC)nc2c1c(=O)[nH]c(=O)n2C`, the inhibition is 19.9%.

`Oc1ccc(/C=N/Nc2ccc(C(F)(F)F)cn2)cc1`: the inhibition is 35.9%.

For `Oc1cccc(/C=N/Nc2ccc(Cl)nn2)c1`, the inhibition was 1.08%.

As to `Oc1c(Br)cc(/C=N/Nc2ccc(Cl)nn2)cc1Br`, the inhibition was 31.9%.

For `O=C(O)c1ccc(/C=N/Nc2ccc(C(F)(F)F)cn2)cc1`, the inhibition is 4.16%.

As for `CCOC(=O)C1CCCN(c2c(N3CCC(N4CCCCC4)CC3)c(=O)c2=O)C1` (centres undefined), the inhibition was 0.55%.

As for `CN1CCN(S(=O)(=O)c2cccc(C(=O)Nc3ccccc3N3CCOCC3)c2)CC1`, the inhibition was 8.67%.

As to `CCC(C)NC(=O)CN(c1ccc(Cl)c(Cl)c1)S(C)(=O)=O` (centres undefined), the inhibition is 2.27%.

On to `COc1cccc(OC)c1C(=O)NNS(=O)(=O)c1ccc2ccccc2c1`, for which the inhibition was 4.3%.

Take `O=[N+]([O-])c1ccc(CSc2nc3ccccc3o2)cc1`: the inhibition is 1.36%.

For `O=[N+]([O-])c1ccc(Cl)cc1Sc1nc2ccccc2o1`, the inhibition was 3.7%.

As for `Cc1nc(CCNC(=O)CC2C(=O)NCCN2CC(C)(C)C)nc2c1CCC2` (centres undefined), the inhibition is 17.9%.

On to `CC(=O)N1CCN(S(=O)(=O)c2cccc(C(=O)Nc3ccc(C)cn3)c2)CC1`, for which the inhibition is 10.6%.

Consider `Cc1c(O)ccc2c(CN3CCN(Cc4ccccc4)CC3)cc(=O)oc12`, for which the inhibition was 20.2%.

With `O=c1cc(CN2CCOCC2)c2ccc(O)c(O)c2o1`, the inhibition was 31.2%.

Regarding `COc1ccc(OC)c(C(=O)c2coc3ccc(O)c(CN(C)C)c23)c1`, the inhibition is 7.95%.

`CCCc1cc(N2CCN(C(=O)c3ccco3)CC2)n2c(nc3ccccc32)c1C#N`: the inhibition was 14.7%.

Regarding `Cc1ccc(S(=O)(=O)Nc2ccc(N3CCN(C)CC3)nc2)cc1`, the inhibition was 15.7%.

Turning to `COc1cc2nc3occc3c(OC)c2cc1OC`, the inhibition was 19.9%.

Turning to `COc1ccc2c(OC)c3ccoc3nc2c1OC`, the inhibition is 6.26%.

Consider `CCn1nc(C)c(CN2CCCCC2C(=O)Nc2ccc(Oc3cccnc3)cc2)c1C` (centres undefined), for which the inhibition is 13.5%.

With `CC(Oc1ccc2ccc(=O)oc2c1)C(=O)N1CCOCC1` (centres undefined), the inhibition is 29.2%.

Take `Cc1ccc2[nH]c(O)c(N=O)c2c1`: the inhibition is 1.83%.

On to `O=Nc1c(O)[nH]c2ccc(F)cc12`, for which the inhibition was 3.33%.

Take `Cn1c(=O)c2sccc2n2c(CCCC(=O)N3CCCCC3)nnc12`: the inhibition was 7.77%.

For `CN1c2cccc3cccc(c23)N(C)C1(C)C`, the inhibition was 23%.

As for `CN1C(=O)N(C)c2ccc(C=O)c3cccc1c23`, the inhibition is 1.16%.

Take `O=C(CCN1CCN(c2ccccn2)CC1)Nc1ccc(F)cc1`: the inhibition was 2.77%.

As for `COc1ccc(NC(=O)CCN2CCN(S(=O)(=O)c3ccc(OC)cc3)CC2)cc1`, the inhibition was 6.07%.

On to `CC(=O)Nc1ccc(NC(=O)CN2CCN(c3ccccn3)CC2)cc1`, for which the inhibition is 0.46%.

For the compound `COc1ccc(NC(=O)c2ccc(N3CCOCC3)nc2)cc1`, the inhibition was 6.11%.

Take `COc1ccc(NC(=O)CCN2CCN(S(=O)(=O)c3ccc(C(C)C)cc3)CC2)cc1`: the inhibition was 14.9%.

As for `Cc1ccc(C(=O)Nc2ccc(N3CCOCC3)nc2)cc1`, the inhibition is 1.46%.

Regarding `CCN(CC)CCn1c2c(c(SCC(=O)Nc3ccc4c(c3)OCO4)nc1=O)CCC2`, the inhibition was 8.82%.

Turning to `O=C(O)C1=C[C@H](c2ccc3c(c2)OCO3)C[C@H](OCc2ccc(CO)cc2)O1`, the inhibition was 9.17%.

With `COc1ccccc1-c1cc(C(F)(F)F)nc(S(=O)(=O)CCCC(=O)NCc2ccc(F)cc2)n1`, the inhibition is 23.6%.

With `CCOc1ccc(C(=O)CCc2nc3ccccc3s2)cc1`, the inhibition was 17.3%.

Turning to `CCOC(=O)/C(C#N)=C/c1c(N2CCN(c3ccccc3)CC2)nc2c(C)cccn2c1=O`, the inhibition was 2.5%.

As for `COc1cc(Cl)c(C)cc1Nc1ncccn1`, the inhibition is 5.51%.

With `CCCCCNC(=O)Cn1c(=O)c2c(ncn2CC(C)C)n(Cc2ccccc2)c1=O`, the inhibition is 9.03%.

With `O=C(CSc1nnc(NC(=O)c2c(F)cccc2F)s1)NCc1ccccc1`, the inhibition was 9.61%.

`COCCn1c(=O)[nH]c2cc(C(=O)NCCN3CCN(c4ccccc4)CC3)ccc2c1=O`: the inhibition is 0.98%.

For `O=S(=O)(NC1=NCCCCC1)c1ccc2ccccc2c1`, the inhibition was 7.96%.

Consider `Nc1nc2cc(S(=O)(=O)NC3=NCCCCC3)ccc2s1`, for which the inhibition is 37.1%.

Take `O=S(=O)(Nc1nc2c(s1)CCCC2)c1ccc2ccccc2c1`: the inhibition is 21.8%.

`CCc1ccc(C(=O)OCC(=O)Nc2cccc(S(=O)(=O)NC3=NCCCCC3)c2)cc1`: the inhibition is 23%.

Regarding `CC1CC(=O)C2=C(C1)Nc1ccccc1N(C(=O)COc1ccccc1)C2c1ccco1` (centres undefined), the inhibition is 5.78%.

For `CCN(CC)Cc1c(O)ccc2c(=O)c(Oc3ccccc3OC)c(C)oc12`, the inhibition was 13.5%.

For the compound `Cc1c(-c2ccc(F)cc2)[n+](=O)c(-c2ccc(F)cc2)c(C)n1[O-]`, the inhibition was 17.5%.

With `CC(C)(C)c1ccc(C(=O)NNC(=S)NCc2ccco2)cc1`, the inhibition was 12.7%.

On to `c1ccc(-c2nc3ccccn3c2NC2CCCC2)nc1`, for which the inhibition is 35%.

For the compound `Cc1ccc2nc(-c3ccccn3)c(Nc3ccccc3C)n2c1`, the inhibition was 16.6%.

Turning to `Cc1ccc2nc(-c3ccncc3)c(NC3CCCC3)n2c1`, the inhibition is 11.4%.

As to `Cc1ccccc1Nc1c(-c2cccnc2)nc2ccccn12`, the inhibition is 11.7%.

Take `CCCCCCC(=O)Oc1cccc(N2C(=O)C3CCCCC3C2=O)c1` (centres undefined): the inhibition was 4.91%.

Regarding `CCOC(=O)N1CCN(S(=O)(=O)c2ccc(OCC(=O)OC)c(Cl)c2)CC1`, the inhibition was -13.8%.

Take `N#C/C(=C\c1ccc2c(c1)OCO2)C(=O)NCc1ccco1`: the inhibition is 6.96%.

Consider `CC(c1ccccc1)N1CCC(CNC(=S)Nc2cccc(Cl)c2)C1` (centres undefined), for which the inhibition is 16.7%.

`C[C@@H]1O[C@@H](OC[C@H]2O[C@@H](Oc3c(-c4ccc(O)cc4)oc4cc(O)cc(O)c4c3=O)[C@H](O)[C@@H](O)[C@@H]2O)[C@H](O)[C@H](O)[C@H]1O`: the inhibition is 10%.

`O=c1c(O[C@@H]2O[C@H](CO)[C@H](O)[C@H](O)[C@H]2O)c(-c2ccc(O)c(O)c2)oc2cc(O)cc(O)c12`: the inhibition is -2.68%.

Consider `C[C@@H]1O[C@@H](OC[C@H]2O[C@@H](Oc3c(-c4ccc(O)c(O)c4)oc4cc(O)cc(O)c4c3=O)[C@H](O)[C@@H](O)[C@@H]2O)[C@H](O)[C@H](O)[C@H]1O`, for which the inhibition was 5.24%.

In the case of `O=c1c(O[C@@H]2O[C@H](CO)[C@@H](O)[C@H](O)[C@H]2O)c(-c2ccc(O)c(O)c2)oc2cc(O)cc(O)c12`, the inhibition is 2.85%.

Turning to `CC1OC(OC2C(Oc3c(-c4ccc(O)cc4)oc4cc(O)cc(O)c4c3=O)OC(COC3O[C@@H](C)[C@H](O)[C@@H](O)C3O)C(O)C2O)C(O)C(O)C1O` (some centres undefined), the inhibition was 3.2%.

Turning to `O=c1c(OC2OC(CO)C(O)C(O)C2OC2OC(CO)C(O)C(O)C2OC2OC(CO)C(O)C(O)C2O)c(-c2ccc(O)c(O)c2)oc2cc(O)cc(O)c12` (centres undefined), the inhibition is 7.41%.

By inhibition is commonly meant the change of the read-out against control, counted positive when it falls.

The values are drawn from PubChem BioAssay AID1903 (Southern Research Specialized Biocontainment Screening …, 2009).
